The supplement of paper PMC8728848
The full list was thinned out, with the strongest signals kept by preference.

Key:
Assay in all cases: glycan array binding signal (z-score within array); higher = stronger binding
Settings in all cases: glycan notation: IUPAC condensed, linker removed
[1] = target: Fuc(a1-2)Gal(b1-3)GlcNAc6S
In short: (§1)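 Arrays were curated from the Consortium for Functional Glycomics database, 3228 in total, and kept only where the protein sequence was available. Binding is expressed as a within-array Z-score. This score was averaged across arrays of the same protein sequence at different concentrations or buffers and across linkers, and negative values can be read as non-binding.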

[2] = target: Fuc(a1-2)Gal(b1-3)[Fuc(a1-4)]GlcNAc(b1-2)Man(a1-3)[Fuc(a1-2)Gal(b1-3)[Fuc(a1-4)]GlcNAc(b1-2)Man(a1-6)]Man(b1-4)GlcNAc(b1-4)[Fuc(a1-6)]GlcNAc(b1-4)[Fuc(a1-6)]GlcNAc
In short: as §1

[3] = target: Fuc(a1-2)Gal(b1-4)Glc
In short: as §1

[4] = target: Fuc(a1-2)Gal(b1-4)GlcNAc
In short: as §1

[5] = target: Fuc(a1-2)Gal(b1-4)[Fuc(a1-3)]GlcNAc
In short: as §1

[6] = target: Fuc(a1-2)Gal6S(b1-4)GlcNAc
In short: as §1

[7] = target: Fuc(a1-2)[Gal(a1-3)]Gal(b1-3)GlcNAc
In short: as §1

[8] = target: Fuc(a1-2)[Gal(a1-3)]Gal(b1-4)[Fuc(a1-3)]GlcNAc
In short: as §1

[9] = target: Fuc(a1-2)[GalNAc(a1-3)]Gal(b1-3)GlcNAc
In short: as §1

[10] = target: Fuc(a1-2)[GalNAc(a1-3)]Gal(b1-3)GlcNAc(b1-2)Man(a1-3)[Fuc(a1-2)[GalNAc(a1-3)]Gal(b1-3)GlcNAc(b1-2)Man(a1-6)]Man(b1-4)GlcNAc(b1-4)GlcNAc
In short: as §1

[11] = target: Fuc(a1-2)[GalNAc(a1-3)]Gal(b1-4)Glc
In short: as §1

[12] = target: Fuc(a1-2)[GalNAc(a1-3)]Gal(b1-4)GlcNAc
In short: as §1

[13] = target: Fuc(a1-2)[GalNAc(a1-3)]Gal(b1-4)GlcNAc(b1-2)Man
In short: as §1

[14] = target: Fuc(a1-2)[GalNAc(a1-3)]Gal(b1-4)GlcNAc(b1-2)Man(a1-3)[Fuc(a1-2)[GalNAc(a1-3)]Gal(b1-4)GlcNAc(b1-2)Man(a1-6)]Man(b1-4)GlcNAc(b1-4)GlcNAc
In short: as §1

[15] = target: Fuc(a1-2)[GalNAc(a1-3)]Gal(b1-4)GlcNAc(b1-3)Gal(b1-4)GlcNAc
In short: as §1

[16] = target: Fuc(a1-2)[GalNAc(a1-3)]Gal(b1-4)GlcNAc(b1-3)Gal(b1-4)GlcNAc(b1-3)Gal(b1-4)GlcNAc
In short: as §1

[17] = target: Fuc(a1-3)[Gal(b1-4)]GlcNAc(b1-6)GalNAc
In short: as §1

[18] = target: Gal(a1-3)Gal(b1-4)[Fuc(a1-3)]GlcNAc
In short: as §1

[19] = target: Gal(b1-3)GalNAc(a1-3)[Fuc(a1-2)]Gal(b1-4)Glc
In short: as §1

[20] = target: Gal(b1-3)GalNAc(a1-3)[Fuc(a1-2)]Gal(b1-4)GlcNAc
In short: as §1

[21] = target: Gal(b1-3)GlcNAc
In short: as §1

[22] = target: Gal(b1-3)GlcNAc(b1-2)Man(a1-3)[Gal(b1-3)GlcNAc(b1-2)Man(a1-6)]Man(b1-4)GlcNAc(b1-4)GlcNAc
In short: as §1

[23] = target: Gal(b1-3)[GlcNAc(b1-6)]GalNAc
In short: as §1

[24] = target: Gal(b1-3)[Neu5Ac(a2-6)]GlcNAc(b1-6)Gal(b1-4)Glc
In short: as §1

[25] = target: Gal(b1-4)GalNAc(a1-3)[Fuc(a1-2)]Gal(b1-4)GlcNAc
In short: as §1

[26] = target: Gal(b1-4)GlcNAc(b1-2)Man
In short: as §1

[27] = target: Gal(b1-4)GlcNAc(b1-3)Gal(b1-4)GlcNAc(b1-3)Gal(b1-4)GlcNAc
In short: as §1

[28] = target: Gal(b1-4)GlcNAc(b1-3)Gal(b1-4)GlcNAc(b1-3)Gal(b1-4)GlcNAc(b1-3)Gal(b1-4)GlcNAc(b1-2)[Gal(b1-4)GlcNAc(b1-3)Gal(b1-4)GlcNAc(b1-3)Gal(b1-4)GlcNAc(b1-3)Gal(b1-4)GlcNAc(b1-6)]Man(a1-6)[Gal(b1-4)GlcNAc(b1-3)Gal(b1-4)GlcNAc(b1-3)Gal(b1-4)GlcNAc(b1-3)Gal(b1-4)GlcNAc(b1-2)Man(a1-3)]Man(b1-4)GlcNAc(b1-4)[Fuc(a1-6)]GlcNAc
In short: as §1

[29] = target: Gal3S(b1-4)[Fuc(a1-3)]Glc6S
In short: as §1

B1: Gal 4 (Mus musculus), P56470 (protein)
chain: MAYVPAPGYQPTYNPTLPYYQPIPGGLNVGMSVYIQGVASEHMKRFFVNFVVGQDPGSDVAFHFNPRFDGWDKVVFNTLQGGKWGSEERKRSMPFKKGAAFELVFIVLAEHYKVVVNGNPFYEYGHRLPLQMVTHLQVDGDLQLQSINFIGGQPLRPQGPPMMPPYPGPGHCHQQLNSLPTMEGPPTFNPPVPYFGRLQGGLTARRTIIIKGYVPPTGKSFAINFKVGSSGDIALHINPRMGNGTVVRNSLLNGSWGSEEKKITHNPFGPGQFFDLSIRCGLDRFKVYANGQHLFDFAHRLSAFQRVDTLEIQGDVTLSYVQI
glycan array binding signal (z-score) [1]: 4.25
glycan array binding signal (z-score) [2]: -0.312
glycan array binding signal (z-score) [3]: -0.196
glycan array binding signal (z-score) [4]: -0.232
glycan array binding signal (z-score) [5]: -0.234
glycan array binding signal (z-score) [6]: -0.199
glycan array binding signal (z-score) [7]: 2.26
glycan array binding signal (z-score) [8]: -0.266
glycan array binding signal (z-score) [9]: 4.51
glycan array binding signal (z-score) [10]: 6.91
glycan array binding signal (z-score) [11]: 5.4
glycan array binding signal (z-score) [12]: 3.27
glycan array binding signal (z-score) [13]: 4.19
glycan array binding signal (z-score) [14]: 3.77
glycan array binding signal (z-score) [15]: 4.64
glycan array binding signal (z-score) [16]: 4.02
glycan array binding signal (z-score) [17]: -0.301
glycan array binding signal (z-score) [18]: -0.234
glycan array binding signal (z-score) [19]: 4.95
glycan array binding signal (z-score) [20]: 3.84
glycan array binding signal (z-score) [21]: -0.228
glycan array binding signal (z-score) [22]: -0.181
glycan array binding signal (z-score) [23]: -0.234
glycan array binding signal (z-score) [24]: -0.176
glycan array binding signal (z-score) [25]: 4.23
glycan array binding signal (z-score) [26]: -0.289
glycan array binding signal (z-score) [27]: -0.171
glycan array binding signal (z-score) [28]: -0.148
glycan array binding signal (z-score) [29]: -0.18
